# Data from PubChem BioAssay (EPA / NIEHS).
# “And” between values parts separate entries of the source, which are not always exact repeats. Identical values can stand only once. Some compounds were tested as several samples or in several runs, with calls that do not always agree. The source made the active and inactive calls. The calls were made as follows: active = hit-call score of the fitted dose curve at least 0.9, where 1 is the maximum; inactive = score below 0.9.
# Columns and labels:
# [1] = ATG_Ets_CIS: Attagene CIS-FACTORIAL HepG2 Assay for human Erythroblast Transformation Specific (ETS) (AID 2282941); conditions: HepG2 ETS cis-reporter transcription, actives raise or lower the signal
# Summary of the method: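 HepG2 cells transfected with multiple cis-regulated reporter units measuring endogenous ETS-driven transcription, 24 h after dosing. Reporter mRNA quantified by RT-PCR with capillary electrophoresis; bidirectional fit relative to DMSO.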
# [2] = target: Hepatocyte nuclear factor 3-beta (Homo sapiens) (UniProt Q9Y261); test: ATG_FoxA2_CIS: Attagene CIS-FACTORIAL HepG2 Assay for human Forkhead box A2 (FOXA2) (AID 2282942); conditions: HepG2 cis-reporter transcription factor activity, 24 h; actives raise or lower the signal
# Summary of the method: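 Multiplexed cis-element reporter assay in transiently transfected HepG2. Twenty-four hours post-dosing, RNA was reverse-transcribed, amplified, FAM-labelled, HpaI-digested and separated by CE. Activity gain or loss relative to DMSO.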
# [3] = ATG_FoxO_CIS: Attagene CIS-FACTORIAL HepG2 Assay for human Forkhead box O (FoxO) (AID 2282943); conditions: HepG2 Attagene cis-reporter, FoxO element, mRNA; actives raise or lower the signal
# Summary of the method: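 Endogenous transcription factor activity read from multiplexed cis-promoter reporter transcripts in transiently transfected HepG2, 24 h after dosing. Reporter RNA measured via RT-PCR plus capillary electrophoresis of FAM-labeled products; gain or loss relative to DMSO.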
# [4] = ATG_GATA_CIS: Attagene CIS-FACTORIAL HepG2 Assay for human GATA Binding Protein (AID 2282944); conditions: HepG2 GATA cis-element reporter, Attagene multiplex mRNA; actives raise or lower the signal
# Summary of the method: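 Transfected cis-reporter HepG2 cells were treated with chemicals for 24 hours. Total RNA was then converted to cDNA, amplified with reporter-specific primers and analysed by fluorescent capillary electrophoresis, using DMSO-treated wells as baseline.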
# [5] = ATG_GLI_CIS: Attagene CIS-FACTORIAL HepG2 Assay for human Zinc Finger Protein GLI1 (AID 2282945); conditions: HepG2, Attagene cis-factorial reporter mRNA, GLI element; actives raise or lower the signal
# Summary of the method: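 Bidirectional curve fits relative to DMSO, using reporter mRNA levels from RT-PCR plus capillary electrophoresis. Cells were HepG2 transiently carrying cis-regulated reporter constructs, harvested 24 h after dosing.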
# [6] = target: Bile acid receptor (Homo sapiens) (UniProt Q96RI1); test: ATG_IR1_CIS: Attagene CIS-FACTORIAL HepG2 Assay for human Nuclear Receptor Subfamily 1 Group H Member 4 (NR1H4), IR1 submotif (AID 2282946); conditions: IR1 reporter transcription, actives raise or lower the signal
# Summary of the method: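 Cells (human HepG2) carry transiently transfected cis-promoter reporter transcription units. Compounds are incubated 24 h, total RNA is reverse-transcribed and amplified, and labelled fragments are resolved by capillary electrophoresis. Curves use DMSO as baseline.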
# [7] = ATG_GRE_CIS: Attagene CIS-FACTORIAL HepG2 Assay for human Glucocorticoid Response Elements (GRE) (AID 2282947); conditions: HepG2 GRE cis-reporter, Attagene multiplex mRNA; actives raise or lower the signal
# Summary of the method: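 Transient MRTU transfection of human HepG2 liver cells; cis-regulated reporters report endogenous factors. 24 h dosing → RNA isolation → RT-PCR → 6-FAM primer extension → HpaI cut → CE fragment analysis. Bidirectional fit, DMSO negative control.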
# [8] = ATG_M_32_CIS: Attagene CIS-FACTORIAL HepG2 Assay for M32 Transcription Factor (Internal Marker) (AID 2282949); conditions: HepG2 Attagene cis-factorial M32 reporter, mRNA; actives raise or lower the signal;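 also: background control marker of the multiplexed CIS panel rather than a real target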
# Summary of the method: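 Fluorescent capillary electrophoresis peaks of HpaI-digested, FAM-labelled RT-PCR reporter products give the signal. Source: transiently transfected human liver HepG2 cells, 24 h after chemical dosing; bidirectional fitting against DMSO.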
# [9] = ATG_M_06_CIS: Attagene CIS-FACTORIAL HepG2 Assay for M06 Transcription Factor (Internal Marker) (AID 2282950); conditions: HepG2 Attagene CIS-FACTORIAL M06 internal marker reporter; actives raise or lower the signal
# Summary of the method: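 Cells (HepG2, transiently carrying cis-driven reporter units) receive chemical for 24 h before RNA isolation. Reporter cDNA is PCR-amplified, FAM-labelled by primer extension, HpaI-digested and sized on a capillary analyser.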
# [10] = target: Hypoxia-inducible factor 1-alpha (Homo sapiens) (UniProt Q16665); test: ATG_HIF1a_CIS: Attagene CIS-FACTORIAL HepG2 Assay for human Hypoxia Inducible Factor 1 (HIF1A) (AID 2282951); conditions: HepG2 Attagene cis-factorial HIF1a reporter transcription; actives raise or lower the signal
# Summary of the method: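 Cis-element reporter constructs were transiently transfected into HepG2 cells, which were treated for 24 h; reporter RNA was reverse-transcribed, amplified, labelled and resolved by capillary electrophoresis.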
# [11] = target: Hepatocyte nuclear factor 6 (Homo sapiens) (UniProt Q9UBC0); test: ATG_HNF6_CIS: Attagene CIS-FACTORIAL HepG2 Assay for human Hepatocyte Nuclear Factor 6 (HNF6) (AID 2282952); conditions: HepG2 Attagene cis-factorial HNF6 reporter transcription; actives raise or lower the signal
# Summary of the method: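 Transiently transfected HepG2 cells expressing cis-regulated reporter transcription units were exposed to chemical for 24 h in a 24-well format. Reporter transcript abundance was determined by fluorescence capillary electrophoresis.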
# [12] = target: Heat shock factor protein 1 (Homo sapiens) (UniProt Q00613); test: ATG_HSE_CIS: Attagene CIS-FACTORIAL HepG2 Assay for human Heat Shock Transcription Factor 1 (HSE) (AID 2282953); conditions: HepG2 HSE cis-reporter, Attagene RNA transcription; actives raise or lower the signal
# Summary of the method: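 Liver-derived HepG2 cells carry transiently introduced multiple reporter units governed by cis promoters. Reporter RNA measured 24 h post-dose through reverse transcription, PCR amplification, fluorescent labelling and capillary electrophoresis, normalised to DMSO.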
# [13] = ATG_MRE_CIS: Attagene CIS-FACTORIAL HepG2 Assay for human Metal Responsive Element (MRE) (AID 2282954); conditions: HepG2 MRE cis-reporter transcription, Attagene multiplex; actives raise or lower the signal
# Summary of the method: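 Transient MRTU transfection of HepG2 (FuGene 6); 24 h dosing; total RNA → oligo(dT) RT, PCR, 6-FAM primer extension, HpaI cut, CE. Bidirectional fit vs DMSO.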
# [14] = target: Paired box protein Pax-6 (Homo sapiens) (UniProt P26367); test: ATG_Pax6_CIS: Attagene CIS-FACTORIAL HepG2 Assay for human Paired Box 6 (PAX6) (AID 2282956); conditions: HepG2 CIS-FACTORIAL PAX6 reporter transcription, RNA readout; actives raise or lower the signal
# Summary of the method: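 HepG2 cells transiently transfected with cis-promoter-driven multiplexed reporter units sensing endogenous transcription factor activity; 24 h chemical exposure. Reporter mRNA quantified by RT-PCR, 6-FAM labelling, HpaI digestion and capillary electrophoresis; bidirectional fit versus DMSO baseline.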
# [15] = ATG_PXRE_CIS: Attagene CIS-FACTORIAL HepG2 Assay for human Pregnane X Receptor Element (PXRE) (AID 2282957); conditions: HepG2 Attagene CIS-FACTORIAL PXRE reporter, mRNA; actives raise or lower the signal
# Summary of the method: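 Cis-element reporter mRNA in human hepatoma HepG2 cells is measured 24 h post-dosing by RT-PCR, primer-extension labeling and capillary electrophoresis; gain or loss of signal is fitted relative to DMSO.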
# [16] = ATG_PPRE_CIS: Attagene CIS-FACTORIAL HepG2 Assay for human Peroxisome Proliferator-activated Response Element (PPRE) (AID 2282958); conditions: HepG2 PPRE cis-element reporter, Attagene transcription factor profiling; actives raise or lower the signal
# Summary of the method: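 DMSO served as negative control and baseline for bidirectional curve fitting. Signal came from PPRE-regulated reporter mRNA in HepG2 cells, measured 24 h post-dosing by RT-PCR, 6-FAM primer extension and capillary electrophoresis.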
# [17] = ATG_Sox_CIS: Attagene CIS-FACTORIAL HepG2 Assay for human SRY-box transcription factor (SOX) (AID 2282960); conditions: HepG2 Attagene cis-factorial SOX reporter, mRNA; actives raise or lower the signal
# Summary of the method: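 Fluorescence-labelled cDNA fragments from reporter transcripts, sized by CE, give the signal. Cells: HepG2, transiently transfected with cis-regulated reporter units. Exposure 24 h; DMSO negative control; bidirectional curve fitting.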
# [18] = ATG_ISRE_CIS: Attagene CIS-FACTORIAL HepG2 Assay for human Interferon Regulatory Factor 1 (IRF1) binding to an Interferon-Stimulated Response Element (ISRE) (AID 2282948); conditions: HepG2 ISRE cis-reporter (Attagene), mRNA transcription readout; actives raise or lower the signal
# Summary of the method: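 Transiently transfected HepG2 cells carrying cis-element reporter units, dosed 24 hours. Reporter mRNA quantified by RT-PCR, fluorescent primer extension, HpaI digestion and capillary electrophoresis. Bidirectional fitting relative to DMSO.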
# [19] = ATG_PBREM_CIS: Attagene CIS-FACTORIAL HepG2 Assay for human Phenobarbital-responsive Enhancer Module (PBREM) (AID 2282955); conditions: HepG2 PBREM cis-reporter, Attagene multiplexed transcription; actives raise or lower the signal
# Summary of the method: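 Multiplexed cis-reporter readout in human hepatoma HepG2 cells; PBREM-regulated transcript quantified after 24 h exposure by fluorescent RT-PCR fragment analysis. Signal changes up or down fitted relative to DMSO.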
# [20] = ATG_RORE_CIS: Attagene CIS-FACTORIAL HepG2 Assay for human RAR-related Orphan Receptor Element (RORE) (AID 2282959); conditions: HepG2 Attagene cis-factorial RORE reporter, mRNA; actives raise or lower the signal
# Summary of the method: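 Transfect HepG2 with MRTUs; treat 24 h; extract RNA; RT with oligo(dT); PCR with reporter-specific primers; 6-FAM primer extension; HpaI digest 2 h at 37 C; capillary electrophoresis. Fit vs DMSO, bidirectional.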
# Heat shock factor protein 1 (Homo sapiens), sequence (Q00613 whole entry, looked up): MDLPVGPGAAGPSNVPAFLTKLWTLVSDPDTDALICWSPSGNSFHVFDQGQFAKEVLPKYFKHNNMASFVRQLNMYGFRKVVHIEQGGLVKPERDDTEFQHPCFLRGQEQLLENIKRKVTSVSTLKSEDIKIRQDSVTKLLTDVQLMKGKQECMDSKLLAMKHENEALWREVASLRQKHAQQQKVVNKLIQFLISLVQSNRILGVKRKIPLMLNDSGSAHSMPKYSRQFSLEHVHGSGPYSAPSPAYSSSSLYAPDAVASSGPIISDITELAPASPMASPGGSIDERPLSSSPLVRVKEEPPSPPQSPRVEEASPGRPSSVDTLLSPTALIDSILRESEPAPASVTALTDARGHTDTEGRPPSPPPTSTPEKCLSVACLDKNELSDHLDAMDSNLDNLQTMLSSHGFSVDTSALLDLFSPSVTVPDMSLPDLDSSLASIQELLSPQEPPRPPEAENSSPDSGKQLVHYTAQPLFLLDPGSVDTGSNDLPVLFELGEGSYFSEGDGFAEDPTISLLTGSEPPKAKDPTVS
# Paired box protein Pax-6 (Homo sapiens), sequence (P26367 whole entry, looked up): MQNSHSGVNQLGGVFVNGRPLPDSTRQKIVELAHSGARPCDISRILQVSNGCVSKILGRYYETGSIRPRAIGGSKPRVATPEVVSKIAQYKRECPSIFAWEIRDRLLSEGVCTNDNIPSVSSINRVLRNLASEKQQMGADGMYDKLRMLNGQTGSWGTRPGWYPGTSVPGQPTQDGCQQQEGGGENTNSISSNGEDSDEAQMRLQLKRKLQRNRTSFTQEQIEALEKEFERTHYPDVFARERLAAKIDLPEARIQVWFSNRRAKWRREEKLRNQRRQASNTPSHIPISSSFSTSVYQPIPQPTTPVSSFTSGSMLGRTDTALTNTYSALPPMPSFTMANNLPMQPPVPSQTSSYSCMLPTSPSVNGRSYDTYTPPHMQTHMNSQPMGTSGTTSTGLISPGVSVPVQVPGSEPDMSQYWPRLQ
# Bile acid receptor (Homo sapiens), sequence (Q96RI1 whole entry, looked up, the tested form may be a part): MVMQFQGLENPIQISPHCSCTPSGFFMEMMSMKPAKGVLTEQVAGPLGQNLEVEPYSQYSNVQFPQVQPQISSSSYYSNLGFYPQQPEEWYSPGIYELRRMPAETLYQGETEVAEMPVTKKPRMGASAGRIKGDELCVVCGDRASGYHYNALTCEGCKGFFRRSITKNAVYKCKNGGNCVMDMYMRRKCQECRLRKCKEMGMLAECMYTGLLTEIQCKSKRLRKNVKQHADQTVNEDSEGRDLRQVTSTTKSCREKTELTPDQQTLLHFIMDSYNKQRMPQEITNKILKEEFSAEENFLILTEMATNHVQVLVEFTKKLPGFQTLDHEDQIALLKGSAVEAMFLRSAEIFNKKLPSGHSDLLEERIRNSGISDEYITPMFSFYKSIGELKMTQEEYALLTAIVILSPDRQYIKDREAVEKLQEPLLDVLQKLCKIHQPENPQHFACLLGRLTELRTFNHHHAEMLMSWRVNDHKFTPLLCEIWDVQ
# Hypoxia-inducible factor 1-alpha (Homo sapiens), sequence (Q16665 whole entry, looked up): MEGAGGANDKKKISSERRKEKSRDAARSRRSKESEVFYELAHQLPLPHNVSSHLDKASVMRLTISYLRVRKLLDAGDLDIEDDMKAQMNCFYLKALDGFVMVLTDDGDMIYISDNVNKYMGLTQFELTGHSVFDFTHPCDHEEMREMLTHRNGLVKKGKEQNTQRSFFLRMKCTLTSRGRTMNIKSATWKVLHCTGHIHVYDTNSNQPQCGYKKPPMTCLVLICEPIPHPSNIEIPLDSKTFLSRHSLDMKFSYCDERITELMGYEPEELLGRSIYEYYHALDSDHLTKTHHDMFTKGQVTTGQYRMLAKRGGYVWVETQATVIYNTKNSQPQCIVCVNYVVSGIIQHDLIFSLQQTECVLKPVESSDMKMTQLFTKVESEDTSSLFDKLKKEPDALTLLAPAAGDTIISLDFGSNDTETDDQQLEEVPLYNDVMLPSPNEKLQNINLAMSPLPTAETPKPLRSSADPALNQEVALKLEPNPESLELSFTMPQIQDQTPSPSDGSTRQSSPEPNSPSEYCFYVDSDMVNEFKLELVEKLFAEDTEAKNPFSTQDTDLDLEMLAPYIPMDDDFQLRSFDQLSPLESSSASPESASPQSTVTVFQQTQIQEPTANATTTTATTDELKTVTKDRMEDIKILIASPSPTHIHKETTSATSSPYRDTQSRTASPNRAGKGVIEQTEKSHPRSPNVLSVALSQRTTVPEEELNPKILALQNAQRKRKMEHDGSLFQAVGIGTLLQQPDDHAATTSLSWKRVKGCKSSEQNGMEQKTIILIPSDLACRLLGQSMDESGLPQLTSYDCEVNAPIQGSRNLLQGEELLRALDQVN
# Hepatocyte nuclear factor 3-beta (Homo sapiens), sequence (Q9Y261 whole entry, looked up): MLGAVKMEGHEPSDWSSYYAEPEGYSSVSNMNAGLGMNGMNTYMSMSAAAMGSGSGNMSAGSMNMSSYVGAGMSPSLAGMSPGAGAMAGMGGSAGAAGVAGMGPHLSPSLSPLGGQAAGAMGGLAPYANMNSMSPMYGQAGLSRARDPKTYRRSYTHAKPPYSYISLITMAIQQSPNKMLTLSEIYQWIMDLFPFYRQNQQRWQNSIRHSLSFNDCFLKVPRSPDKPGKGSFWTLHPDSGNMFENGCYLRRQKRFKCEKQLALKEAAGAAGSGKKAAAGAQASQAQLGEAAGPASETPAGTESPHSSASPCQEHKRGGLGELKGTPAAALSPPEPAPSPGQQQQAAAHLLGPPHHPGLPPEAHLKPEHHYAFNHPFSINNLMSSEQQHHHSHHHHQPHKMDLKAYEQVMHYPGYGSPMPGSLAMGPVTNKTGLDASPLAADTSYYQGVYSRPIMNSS
# Hepatocyte nuclear factor 6 (Homo sapiens), sequence (Q9UBC0 whole entry, looked up): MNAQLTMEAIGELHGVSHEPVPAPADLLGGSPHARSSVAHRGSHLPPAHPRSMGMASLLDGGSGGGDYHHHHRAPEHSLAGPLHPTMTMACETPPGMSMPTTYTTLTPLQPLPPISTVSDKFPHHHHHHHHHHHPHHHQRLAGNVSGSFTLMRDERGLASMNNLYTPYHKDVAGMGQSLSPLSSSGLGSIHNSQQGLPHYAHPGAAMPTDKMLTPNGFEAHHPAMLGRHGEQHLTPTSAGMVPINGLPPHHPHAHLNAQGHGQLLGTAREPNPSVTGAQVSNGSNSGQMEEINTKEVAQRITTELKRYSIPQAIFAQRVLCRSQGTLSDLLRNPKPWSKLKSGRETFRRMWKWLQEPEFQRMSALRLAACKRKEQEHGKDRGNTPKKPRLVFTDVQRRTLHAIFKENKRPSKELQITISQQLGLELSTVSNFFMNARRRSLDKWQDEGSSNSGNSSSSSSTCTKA
smiles,measurement,setting,value
CCOP(=S)(OCC)SCCS(=O)(=O)CC,outcome,[1],inactive
same,outcome,[2],inactive
same,outcome,[3],inactive
same,outcome,[4],inactive
same,outcome,[5],inactive
same,outcome,[6],inactive
same,outcome,[7],inactive
same,outcome,[8],inactive
same,outcome,[9],inactive
same,outcome,[10],inactive
same,outcome,[11],inactive
same,outcome,[12],inactive
same,outcome,[13],inactive
same,outcome,[14],inactive
same,AC50,[15],11.5 µM (active)
same,outcome,[16],inactive
same,outcome,[17],inactive
CC(=O)C=C(C)C,outcome,[1],inactive
same,outcome,[2],inactive
same,outcome,[3],inactive
same,outcome,[4],inactive
same,outcome,[5],inactive
same,outcome,[7],inactive
same,outcome,[18],inactive
same,outcome,[8],inactive
same,outcome,[9],inactive
same,outcome,[10],inactive
same,outcome,[11],inactive
same,outcome,[12],inactive
same,outcome,[13],inactive
same,outcome,[19],inactive
same,outcome,[14],inactive
same,outcome,[15],inactive
same,outcome,[20],inactive
same,outcome,[17],inactive
CC(C)(C)CC(C)(C)c1ccc(O)cc1,outcome,[1],inactive
same,outcome,[2],inactive
same,outcome,[3],inactive
same,outcome,[4],inactive
same,outcome,[5],inactive
same,AC50,[6],16.3 µM (active)
same,outcome,[6],inactive
same,outcome,[7],inactive
same,AC50,[18],8.06 µM (active)
same,outcome,[18],inactive
same,outcome,[8],inactive
same,AC50,[10],0.932 nM (active) and 20.1 µM (active)
same,outcome,[10],inactive
same,outcome,[11],inactive
same,outcome,[12],inactive
same,outcome,[13],inactive
same,outcome,[14],inactive
same,AC50,[15],3.34 µM (active) [middle of 4 runs]
same,outcome,[17],inactive
C=CC(=O)OCCCCCC(C)C,outcome,[1],inactive
same,outcome,[2],inactive
same,outcome,[3],inactive
same,outcome,[4],inactive
same,outcome,[5],inactive
same,outcome,[6],inactive
same,outcome,[18],inactive
same,outcome,[8],inactive
same,outcome,[9],inactive
same,outcome,[10],inactive
same,outcome,[11],inactive
same,outcome,[12],inactive
same,outcome,[13],inactive
same,outcome,[14],inactive
same,AC50,[15],69.5 µM (active)
same,outcome,[16],inactive
same,outcome,[20],inactive
same,outcome,[17],inactive
Clc1nc(Cl)nc(Cl)n1,outcome,[1],inactive
same,outcome,[2],inactive
same,outcome,[3],inactive
same,outcome,[4],inactive
same,outcome,[5],inactive
same,outcome,[7],inactive
same,outcome,[18],inactive
same,outcome,[8],inactive
same,outcome,[9],inactive
same,outcome,[10],inactive
same,outcome,[11],inactive
same,AC50,[12],144 µM (active)
same,outcome,[13],inactive
same,outcome,[19],inactive
same,outcome,[14],inactive
same,outcome,[16],inactive
same,outcome,[17],inactive
O=C(O)C(F)(F)C(F)(F)C(F)(F)C(F)(F)C(F)(F)C(F)(F)F,outcome,[1],inactive
same,outcome,[2],inactive
same,outcome,[3],inactive
same,outcome,[4],inactive
same,outcome,[5],inactive
same,outcome,[6],inactive
same,outcome,[18],inactive
same,outcome,[8],inactive
same,outcome,[10],inactive
same,outcome,[11],inactive
same,outcome,[12],inactive
same,outcome,[13],inactive
same,outcome,[19],inactive
same,outcome,[14],inactive
same,AC50,[16],63.7 µM (active)
same,outcome,[16],inactive
same,outcome,[17],inactive
Clc1ccc(COC(Cn2ccnc2)c2ccc(Cl)cc2Cl)cc1 (configuration not stated),outcome,[1],inactive
same,outcome,[2],inactive
same,outcome,[3],inactive
same,outcome,[4],inactive
same,outcome,[5],inactive
same,outcome,[6],inactive
same,outcome,[7],inactive
same,outcome,[18],inactive
same,outcome,[8],inactive
same,outcome,[9],inactive
same,outcome,[11],inactive
same,outcome,[12],inactive
same,outcome,[13],inactive
same,outcome,[19],inactive
same,outcome,[14],inactive
same,AC50,[15],0.697 µM (active)
same,outcome,[17],inactive
C(=NC1CCCCC1)=NC1CCCCC1,outcome,[1],inactive
same,outcome,[2],inactive
same,outcome,[3],inactive
same,outcome,[4],inactive
same,outcome,[5],inactive
same,outcome,[6],inactive
same,AC50,[18],17.7 µM (active)
same,outcome,[8],inactive
same,outcome,[9],inactive
same,outcome,[10],inactive
same,outcome,[11],inactive
same,outcome,[12],inactive
same,AC50,[13],33.4 µM (active)
same,AC50,[19],8.4 µM (active)
same,outcome,[14],inactive
same,outcome,[15],inactive
same,AC50,[16],2.46 µM (active)
same,AC50,[20],2.33 µM (active)
same,outcome,[17],inactive
